Measured values taken from ChEMBL document CHEMBL4513216, “Probing the Open Global Health Chemical Diversity Library for Multistage-Active Starting Points for Next-Generation Antimalarials” (ACS Infect Dis, 2020).
Among all 68,000 compounds or so, about 2,700 (4%) showed an effect of 50% or more. What follows is part of a selection rich in strong results, with near analogues and random picks from the rest.

These molecules were tested on Plasmodium berghei (assay: Screen against P. berghei liver stage (PbLuc), transformed with Luciferase, at 2uM). Details: tested at 2 uM.
Assay type: functional, HepG2

SMILES	INHIBITION
Cc1n[nH]c(C)c1CC(=O)NCCc1ccccc1	25.21%
CCn1ncc(CN2CCc3c(nc(-c4cccnc4)[nH]c3=O)C2)c1C	54.82%
Cc1ccc(N(C)S(=O)(=O)c2cc(C(=O)O)cs2)cc1	-29.54%
Cc1noc([C@H]2C[C@H]3OCC[C@H]3N(Cc3ccncc3)C2)n1	29.81%
CC1=Nc2c(c(=O)[nH]n2C(C)C)C(c2ccc3c(c2)OCCO3)S1 (stereo not drawn)	-19.21%
OC(CN1CCN(CC2CC2)CC1)c1ccc(Br)cc1 (stereo not drawn)	50.32%
CC(O)CN1CCN(Cc2coc(-c3ccccc3Cl)n2)CC1 (stereo not drawn)	-7.16%
COc1ccc(Cn2cc(C(=O)N(C)Cc3ccn[nH]3)nn2)cc1	20.71%
Cn1c(C2CC2)nc2c1CCN(CCOc1ccccc1C#N)C2	-16.16%
CC(C)N(C)Cc1cc(=O)n2c(n1)CN(C(=O)c1cnccn1)CCC2	-14.64%
CCc1nnc2n1CCN(Cc1csc(-c3cnn(C)c3)n1)C2	-4.69%
CC(NC(N)=O)C(=O)N1CCCN(Cc2nccn2C(C)C)CC1 (stereo not drawn)	-7.5%
CS(=O)(=O)CC1(CNc2ccc(C#N)c(C(F)(F)F)c2)CC1	39.25%
CNc1ncc(CN(C)C(=O)CCc2cc3n(n2)CCCNC3)cn1	20.76%
Cc1ccc2c(c1)OC(C)CN2C(=O)c1c[nH]c(C)cc1=O (stereo not drawn)	-33.29%
CC(Cn1cccn1)NCc1nc(-c2cccnc2)no1 (stereo not drawn)	-15.36%
CCS(=O)(=O)Cc1nc(-c2cnn3c(C)cc(C)nc23)no1	-9.94%
O=C(c1ccno1)N1CCCC(c2ncncc2-c2ccncc2)C1 (stereo not drawn)	6.13%
CNC(=O)[C@@H]1[C@@H](c2ccccc2)CN2CCN(Cc3ccco3)C[C@H]12	-0.14%
O=C(N[C@@H]1CNCCC[C@H]1O)c1ccc(OCCN2CCOCC2)cc1	36.99%
CN(Cc1nnnn1C1CC1)c1cccc2ccccc12	4.86%
CC(=O)N1CCc2[nH]cnc2C12CCN(C(=O)Cc1ccccn1)CC2	39.58%
NC(=O)N1CC(OCc2cccc3ccccc23)C1	5.98%

SMILES	INHIBITION
COc1ccc(CN2CCC[C@@H]3CN(C(=O)c4ccco4)C[C@@H]32)cc1	-24.31%
COc1cccc(C(=O)N2CCCC(CNS(C)(=O)=O)C2)c1 (stereo not drawn)	2.74%
Cn1cncc1-c1nnc([C@H]2CCN(CC(C)(C)C)C2)o1	-23.78%
O=S(=O)(NC1=NCN(CCc2cccs2)CN1)c1ccc(F)cc1	36.15%
COCCc1noc(CN(C)c2cc(C)ncn2)n1	41.63%
CCc1ocnc1C(=O)Nc1ccc2ccn(CCN(C)C)c2c1	53.19%
Cc1cnc2c(S(=O)(=O)NCC3CCS(=O)(=O)C3)cccc2c1 (stereo not drawn)	-84.03%
O=C(NCC1(O)CCC1)NC(c1cc(F)ccc1F)C1CC1 (stereo not drawn)	-5.74%
Cc1nc(NCCO)cc(C(C)Cn2nc(C)c(C)c2C)n1 (stereo not drawn)	-16.2%
CC(C)N1CCN(C(=O)Cc2csc(-c3ccco3)n2)CC1	28.18%
COCCN1CCC2(CC1)CN(C(=O)c1cccs1)CCO2	57.31%
Cc1ccc(C(=O)N2CCN(C(=O)Nc3ccccn3)CC2)o1	60.93%
CC(CNC(=O)N1CCS(=O)(=O)CC1)Cc1cccs1 (stereo not drawn)	8.03%
O=C(NCCc1cccs1)N1CCC[C@H]1CO	55.39%
Cc1nc(C2CCCN2C(=O)c2ccc(F)cc2)ncc1C(N)=O (stereo not drawn)	21.33%
COCCN1CCC2(CCN(c3ncccn3)CC2)C1=O	0.2%
Cc1cccc(-c2ccc(C(=O)NCC3CCCOC3)c(=O)[nH]2)c1 (stereo not drawn)	-9.49%
CNC(=O)C1(CCCc2cccnc2)CCCCN1 (stereo not drawn)	32.95%
COCCN1CCO[C@H]2CCN(C(=O)c3cccs3)CC[C@@H]21	34.19%
CN1CCCC(N2CCN(c3cc(C(F)(F)F)ccn3)CC2)C1 (stereo not drawn)	-3.43%
Cn1nc(Cn2cccc2)c2c1CN(Cc1ccsc1)C2	-6.88%
CC1CCN(C(=O)[C@@H]2C[C@H]3OCC[C@H]3N(Cc3ccoc3)C2)CC1	23.1%
O=C(O)c1csc(NCCc2ccccc2)n1	55.05%

SMILES	INHIBITION
O=C(O)c1cccnc1N1CCN(Cc2ccc(F)cc2)C(CCO)C1 (stereo not drawn)	78.43%
CCCc1cc(C(=O)N(C)Cc2ccc(OC)c3ncccc23)n(C)n1	58.56%
CCOC(=O)N1CCC(NC(C)c2ccccc2-n2cccn2)CC1 (stereo not drawn)	52.89%
Cc1cnc2c(S(=O)(=O)NCC3CCN(C4CC4)C3)cccc2c1 (stereo not drawn)	51.21%
CO[C@H]1COCCN(C(=O)c2cc(C)oc2C(F)(F)F)C1	35.89%
COc1ccc(CNC(=O)NC2CCN(CC3CCCC3)CC2)cn1	-17.01%
Cc1nnc(CN(C)C2CCCN(Cc3noc(C4CC4)n3)C2)o1 (stereo not drawn)	62.13%
Cc1cncc(CN2CC[C@@](O)(CNC(=O)c3c[nH]cn3)[C@H](O)C2)c1	19.36%
Cc1ccc(CN2CCCC3(CCCCN3S(C)(=O)=O)C2)s1 (stereo not drawn)	-40.37%
NCC1CCC2(CCN(C(=O)c3ccccn3)CC2)CO1 (stereo not drawn)	-5.44%
CCn1ccnc1CN(C)CC1CCCN1c1cccnn1 (stereo not drawn)	55.52%
Cc1nc(N(Cc2ccncc2)CC2CCCO2)c2ccsc2n1 (stereo not drawn)	-59.39%
CS(=O)(=O)c1cccc(C(N)c2ccccc2)c1 (stereo not drawn)	35.65%
Cn1ccnc1C(=O)N1CCOC(Cc2ccc(Cl)cc2)C1 (stereo not drawn)	43.23%
COc1ccc(NC(=O)C2CC(=O)n3cnnc3S2)cc1 (stereo not drawn)	6.05%
c1ccc(CN2CCc3ncnc(C4CC4)c3CC2)cc1	14.13%
CN(Cc1ccc(F)cc1C#N)CC(F)(F)F	4.12%
c1cncc(N2CCO[C@H]3CN(CC4CCOC4)C[C@H]32)c1 (stereo partly drawn)	19.51%
Cc1cccc(=O)n1CCC(=O)N1CCC2(CC1)OCCCC2O (stereo not drawn)	62.96%
CN1CC(=O)N(c2cnn(C)c2)CC12CCN(C(=O)c1ccsc1)C2 (stereo not drawn)	-6.94%
O=S(=O)(NCCCn1cncn1)c1ccc2c(c1)OCCCO2	-56.09%
Cc1ccc([C@@H]2CN(C(=O)c3ccsc3)C[C@H]2NC(=O)C2CC2)cc1	50.57%
